The values below come from the antibiotic and cytotoxicity screens of Wong et al. (2023).

The campaign covered roughly 39,000 compounds. About 1,500 (3.8%) were called active. For the sample, actives were picked, then their nearest neighbours and some compounds at random.

The assay deals with HSkMC (human skeletal muscle cells). The experiment in a line: cytotoxicity call (relative viability < 0.9). The conditions noted are these: 10 µM.
As for `C=CCOC(=O)[C@H]1[C@@H]2C(=O)O[C@@H](c3ccccc3)[C@@H](c3ccccc3)N2[C@@H](c2ccc(OCCOC(=O)NCCCCCC(=O)NO)cc2)[C@@]12C(=O)Nc1ccccc12`, the cytotoxicity call is “inactive”.

With `C[C@@H]1CN([C@@H](C)CO)C(=O)Cc2cc(NC(=O)Nc3ccc(C(F)(F)F)cc3)ccc2O[C@@H]1CN(C)Cc1ccc(-c2ccccc2)cc1`, the cytotoxicity call is “active”.

With `COC1C=COC2(C)Oc3c(C)c(O)c4c(O)c(c(C=NN5CCN(C6CCCC6)CC5)c(O)c4c3C2=O)NC(=O)C(C)=CC=CC(C)C(O)C(C)C(O)C(C)C(OC(C)=O)C1C` (stereo unspecified), the cytotoxicity call was “inactive”.

As to `CCS(=O)(=O)NCC[C@@H]1CC[C@@H](NC(=O)C2CCOCC2)[C@H](CO)O1`, the cytotoxicity call was “inactive”.

Regarding `C[C@H]1CCCCO[C@@H](CN(C)C(=O)Cc2ccccc2)[C@@H](C)CN([C@@H](C)CO)C(=O)c2cc(NS(=O)(=O)c3cccs3)ccc2O1`, the cytotoxicity call is “inactive”.

In the case of `C[C@@H]1CCCCO[C@@H](CN(C)Cc2ccc(Cl)c(Cl)c2)[C@@H](C)CN([C@@H](C)CO)C(=O)c2cc(NS(=O)(=O)c3ccccc3)ccc2O1`, the cytotoxicity call is “active”.

`C[C@H]1CN([C@@H](C)CO)C(=O)c2cc(C#Cc3ccccc3F)cnc2O[C@@H]1CN(C)S(=O)(=O)c1ccccc1F`: the cytotoxicity call was “inactive”.

As for `O=C1[C@H]2C=NN[C@@H]2C(=O)N1Cc1ccccc1`, the cytotoxicity call is “inactive”.

As to `C=CC[C@H](CC(=O)N(CCO)Cc1ccccc1)C(=O)N[C@H](COC(=O)[C@H](CC=C)NC(=O)OCC1c2ccccc2-c2ccccc21)C(C)(C)C`, the cytotoxicity call was “inactive”.

On to `CO[C@@H]1CN(C)C(=O)c2cc(NS(C)(=O)=O)ccc2OC[C@H](C)N(C(=O)C2CCCCC2)C[C@@H]1C`, for which the cytotoxicity call was “inactive”.

On to `O=C(C[C@@H]1C[C@H]2c3cc(NC(=O)C4CCOCC4)ccc3O[C@H]2[C@@H](CO)O1)NCc1cc(F)ccc1F`, for which the cytotoxicity call was “inactive”.

With `C[C@@H]1CCCCO[C@@H](CN(C)C(=O)c2ccccc2)[C@@H](C)CN([C@H](C)CO)C(=O)c2cc(NS(=O)(=O)c3ccc(Cl)cc3)ccc2O1`, the cytotoxicity call is “inactive”.

Take `NC(=O)CSc1ccccn1`: the cytotoxicity call is “inactive”.

Turning to `C[C@H]1CN([C@@H](C)CO)C(=O)Cc2cc(NC(=O)Nc3ccc(F)cc3)ccc2O[C@H]1CN(C)Cc1ccc(C(F)(F)F)cc1`, the cytotoxicity call was “active”.

Turning to `COc1ccc(CN(C)C[C@@H]2OCCCC[C@@H](C)Oc3ccc(NC(=O)Nc4ccc(C(F)(F)F)cc4)cc3C(=O)N([C@@H](C)CO)C[C@@H]2C)cc1`, the cytotoxicity call is “active”.

Consider `CC(C)(C(=O)O)c1ccc([C@@H](O)CCCN2CCC(C(O)(c3ccccc3)c3ccccc3)CC2)cc1`, for which the cytotoxicity call was “inactive”.

Consider `C=CCC[C@H](Cc1ccc(F)cc1)C(=O)OC[C@H]1CCCN1C(=O)[C@H](CC=C)CC(=O)N(CCO)Cc1ccccc1`, for which the cytotoxicity call is “inactive”.

In the case of `O=C1NCCCc2occc21`, the cytotoxicity call is “inactive”.

`C[C@H](CO)N1C[C@H](C)[C@@H](CN(C)Cc2ccc(C(F)(F)F)cc2)Oc2ccc(NC(=O)Nc3ccc(C(F)(F)F)cc3)cc2CC1=O`: the cytotoxicity call was “active”.

For `C[C@H](CO)N1C[C@H](C)[C@@H](CN(C)S(=O)(=O)c2cn(C)cn2)OCc2ccccc2-c2ccccc2C1=O`, the cytotoxicity call was “inactive”.

Regarding `C[C@H]1CN([C@@H](C)CO)C(=O)Cc2cc(NC(=O)Cn3cnnn3)ccc2O[C@H]1CN(C)Cc1ccccc1`, the cytotoxicity call was “inactive”.

In the case of `O=C(Nc1cccc2cccnc12)[C@@H]1[C@H](c2ccc(I)cc2)CC(=O)N1C(=O)OCc1ccccc1`, the cytotoxicity call is “inactive”.

Turning to `C[C@H](CO)N1C[C@H](C)[C@H](CN(C)Cc2ccc(-c3ccccc3)cc2)Oc2ccc(NC(=O)Cc3cn(C)c4ccccc34)cc2C1=O`, the cytotoxicity call is “active”.

`Cc1noc(C)c1S(=O)(=O)N(C)C[C@H]1Oc2ccc(NC(=O)Nc3ccc4c(c3)OCO4)cc2C(=O)N([C@H](C)CO)C[C@@H]1C`: the cytotoxicity call was “inactive”.

Take `COc1ccc(S(=O)(=O)N(C)C[C@H]2Oc3ccc(NS(C)(=O)=O)cc3C(=O)N([C@H](C)CO)C[C@@H]2C)cc1`: the cytotoxicity call was “inactive”.

With `COc1ccc2c3c(n(c2c1)C)[C@@H](CO)N(Cc1cc(cc(c1)OC)OC)C[C@]13CCN(CC1)C(=O)CN1CCOCC1`, the cytotoxicity call was “inactive”.

As for `CC(C)NC(=O)N(C)C[C@@H]1OCCCC[C@@H](C)Oc2ccc(NC(=O)Nc3ccc(C(F)(F)F)cc3)cc2C(=O)N([C@@H](C)CO)C[C@H]1C`, the cytotoxicity call was “inactive”.

Regarding `C=C1CCC=C(C)CCC2C1CC2(C)C.O` (single isomer, unassigned; (-)) [(-)E-CARYOPHYLLENE hydrate ], the cytotoxicity call was “inactive”.

For the molecule `CNC[C@H]1Oc2ccc(NS(=O)(=O)c3cn(C)cn3)cc2CC(=O)N([C@@H](C)CO)C[C@@H]1C`, the cytotoxicity call is “inactive”.

Regarding `C[C@@H]1CN([C@@H](C)CO)S(=O)(=O)c2ccc(-c3ccc(F)cc3)cc2O[C@@H]1CN(C)S(C)(=O)=O`, the cytotoxicity call was “inactive”.

For `COc1ccncc1-c1ccccc1CN(C(=O)c1ccc(-c2ccc(C#N)cc2)o1)c1ccc(N2CCNCC2)cc1`, the cytotoxicity call was “active”.

`C[C@@H]1CN([C@@H](C)CO)C(=O)c2cc(NC(=O)Nc3ccc(C(F)(F)F)cc3)ccc2O[C@@H]1CN(C)Cc1ccc(-c2ccccc2)cc1`: the cytotoxicity call was “active”.

As to `C[C@H]1CN([C@@H](C)CO)C(=O)c2cc(NC(=O)Nc3cccc4ccccc34)ccc2O[C@@H]1CN(C)Cc1ccc(Oc2ccccc2)cc1`, the cytotoxicity call is “inactive”.

Regarding `Cc1noc(C)c1NC(=O)Nc1ccc2c(c1)C(=O)N([C@H](C)CO)C[C@H](C)[C@@H](CN(C)Cc1ccc(Oc3ccccc3)cc1)O2`, the cytotoxicity call is “inactive”.

For the molecule `C[C@@H]1CN([C@@H](C)CO)C(=O)Cc2cc(NC(=O)Cn3cnnn3)ccc2O[C@H]1CN(C)C(=O)Nc1ccc(F)cc1`, the cytotoxicity call is “inactive”.

Regarding `C[C@@H]1CN([C@H](C)CO)C(=O)Cc2cc(NC(=O)Nc3ccc(C(F)(F)F)cc3)ccc2O[C@H]1CN(C)Cc1ccc(C(F)(F)F)cc1`, the cytotoxicity call was “active”.

`C[C@H](CO)N1C[C@H](C)[C@@H](CN(C)Cc2ccc(Oc3ccccc3)cc2)Oc2ccc(NC(=O)Nc3ccc(F)cc3)cc2CC1=O`: the cytotoxicity call was “inactive”.

With `C[C@H]1CN([C@@H](C)CO)C(=O)Cc2cc(NC(=O)CCCCCC(=O)Nc3ccccc3N)ccc2O[C@@H]1CN(C)Cc1ccc(Oc2ccccc2)cc1`, the cytotoxicity call is “inactive”.

Regarding `COc1ccc(S(=O)(=O)N(C)C[C@H]2OCCCC[C@H](C)Oc3ccc(NC(=O)C4CCCCC4)cc3C(=O)N([C@H](C)CO)C[C@@H]2C)cc1`, the cytotoxicity call is “inactive”.

As to `CC(C)NC(=O)Nc1ccc2c(c1)CC(=O)N([C@@H](C)CO)C[C@H](C)[C@H](CN(C)Cc1ccc(-c3ccccc3)cc1)O2`, the cytotoxicity call was “inactive”.

As for `COc1ccc(NC(=O)N(C)C[C@@H]2OCCCC[C@H](C)Oc3ccc(NC(=O)Nc4ccc(C(F)(F)F)cc4)cc3C(=O)N([C@H](C)CO)C[C@@H]2C)cc1`, the cytotoxicity call is “inactive”.

As to `C[C@H](CO)N1C[C@H](C)[C@@H](CN(C)CC2CC2)Oc2ccc(NS(=O)(=O)c3ccccc3)cc2C1=O`, the cytotoxicity call was “inactive”.

Take `C[C@@H]1CN([C@@H](C)CO)C(=O)c2cc(NS(=O)(=O)c3cccs3)ccc2O[C@@H](C)CCCCO[C@@H]1CN(C)Cc1ccc2c(c1)OCO2`: the cytotoxicity call was “inactive”.

For `C[C@H](CO)N1C[C@H](C)[C@@H](CN(C)Cc2ccc(Cl)c(Cl)c2)Oc2c(NC(=O)Nc3ccc(F)cc3)cccc2C1=O`, the cytotoxicity call is “active”.

In the case of `C[C@H](CO)N1C[C@H](C)[C@H](CN(C)Cc2ccc(C(=O)O)cc2)Oc2ccc(NS(=O)(=O)c3cn(C)cn3)cc2C1=O`, the cytotoxicity call is “inactive”.

In the case of `C=C(CO)C(=O)O[C@H]1C[C@@]2(C)OC(=O)/C(=C/C)[C@]2(O)CC[C@@]2(C)CC(=O)[C@]1(C(=C)C(=O)OC)O2`, the cytotoxicity call is “inactive”.

As for `O=c1[nH][nH]c(=S)n1C1CC1`, the cytotoxicity call was “inactive”.

With `C[C@@H]1CN([C@@H](C)CO)C(=O)c2cc(NC(=O)CCC(F)(F)F)ccc2O[C@@H](C)CCCCO[C@@H]1CN(C)C(=O)CCC(F)(F)F`, the cytotoxicity call was “inactive”.

On to `C[C@H](CO)N1C[C@H](C)[C@H](CN(C)S(C)(=O)=O)Oc2ccc(NC(=O)Nc3ccc(F)cc3)cc2CC1=O`, for which the cytotoxicity call was “inactive”.

In the case of `C=CCOC(=O)[C@H]1[C@@H]2C(=O)O[C@@H](c3ccccc3)[C@@H](c3ccccc3)N2[C@@H](c2ccc(OCCOC(=O)[C@H]3C[C@H]4C(=O)N[C@@H](Cc5ccccc5)C(=O)N4[C@H]3c3cccc(OCCO)c3)cc2)[C@]12C(=O)Nc1ccc(I)cc12`, the cytotoxicity call is “inactive”.

Turning to `COCCNC(=O)NC(=O)COC(=O)c1cccn1C`, the cytotoxicity call is “inactive”.

Take `C[C@H](CO)N1C[C@H](C)[C@H](CN(C)Cc2ccc(C(F)(F)F)cc2)OCCCC[C@H](C)Oc2ccc(NC(=O)Nc3ccc(F)cc3)cc2C1=O`: the cytotoxicity call is “inactive”.

With `C[C@H](CO)N1C[C@H](C)[C@@H](CN(C)C(=O)Nc2ccc(F)cc2)Oc2ccc(NC(=O)C3CC3)cc2CC1=O`, the cytotoxicity call was “inactive”.

Take `CNC[C@H]1OCCCC[C@H](C)Oc2ccc(NC(=O)CCCN(C)C)cc2C(=O)N([C@H](C)CO)C[C@@H]1C`: the cytotoxicity call is “inactive”.

Take `CC(C)N1CCOC[C@@]2(C1)CN(S(C)(=O)=O)CCO2`: the cytotoxicity call was “inactive”.

As to `C[C@H]1NC(=O)[C@H](Cc2ccccc2)NC(=O)[C@@]23C(=O)N[C@@H](Cc4ccccc4)[C@@H]2[C@H](C)[C@@]2(C)O[C@H]2[C@H]3/C=C/C/C=C\CNC1=O`, the cytotoxicity call is “inactive”.

Consider `COc1ccc(S(=O)(=O)Nc2ccc3c(c2)C(=O)N([C@@H](C)CO)C[C@H](C)[C@@H](CN(C)Cc2ccc(C(F)(F)F)cc2)OCCCC[C@@H](C)O3)cc1`, for which the cytotoxicity call was “inactive”.

Consider `COc1ccc(NC(=O)Nc2ccc3c(c2)CC(=O)N([C@@H](C)CO)C[C@@H](C)[C@H](CN(C)CC2CCCCC2)O3)cc1`, for which the cytotoxicity call is “inactive”.

Take `Cc1ccc(Nc2nnc(-c3ccccc3)c3ccccc23)cc1`: the cytotoxicity call was “inactive”.

With `C[C@@H]1CN([C@@H](C)CO)C(=O)CCCn2nncc2CO[C@H]1CN(C)C(=O)Nc1cccc(Oc2ccccn2)c1`, the cytotoxicity call was “inactive”.

For the molecule `CCC(=C/[C@H](C)C/C=C/C(C)=C/[C@@H](C)C(=O)[C@@H](C)[C@H](O)[C@@H](C)C/C(C)=C/C(=O)O)/C=C/[C@@H]1OC(=O)C=C[C@@H]1C`, the cytotoxicity call is “active”.

With `C[C@H]1CN([C@@H](C)CO)C(=O)CCCn2cc(nn2)CO[C@@H]1CN(C)C(=O)c1ccc(N2CCN(C)CC2)cc1`, the cytotoxicity call was “inactive”.

`COc1ccc(S(=O)(=O)N(C)C[C@@H]2Oc3ccc(NS(=O)(=O)c4c(C)noc4C)cc3C(=O)N([C@H](C)CO)C[C@@H]2C)cc1`: the cytotoxicity call is “inactive”.

Turning to `C[C@H]1CN([C@@H](C)CO)C(=O)c2cc(NC(=O)CCCN(C)C)ccc2O[C@H]1CN(C)Cc1ccc2c(c1)OCO2`, the cytotoxicity call was “inactive”.

On to `C[C@@H]1CCCCO[C@H](CN(C)Cc2ccc(Cl)c(Cl)c2)[C@@H](C)CN([C@@H](C)CO)C(=O)c2cc(NS(=O)(=O)c3ccc(Cl)cc3)ccc2O1`, for which the cytotoxicity call was “active”.

Regarding `C[C@H](CO)N1C[C@H](C)[C@@H](CN(C)Cc2ccc(C(=O)Nc3ccccc3N)cc2)Oc2ccc(NC(=O)Nc3ccc(F)cc3)cc2CC1=O`, the cytotoxicity call is “inactive”.
